According to PubChem BioAssay (NCATS):
Unmarked numbers belong to inactive results. Records with an inconclusive call do not appear. Entries that show only a call come without a potency. Activity calls are given as the source filed them. Calls follow the shape of the dose curve; as a rule, active = well fitted curve in the direction sought with a large enough effect; inconclusive = small, poorly fitted or top-dose-only effect, or another doubt; inactive = no such curve, though single readings can be large; an effect the other way counts as inactive or inconclusive.

Tests used:
[1] = OV-KATE Cancer Cell Toxicity qHTS against the NCATS CANVASS Library (AID 1347345)
How it was run: (§1)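 Step one: seed 1000 cells per well. Step two: incubate 4 h. Step three: add test compounds in 11 concentrations. Step four: culture 72 h, then add CellTiter-Glo and record luminescence after 15min.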

[2] = HPAF-II Cancer Cell Toxicity qHTS against the NCATS CANVASS Library (AID 1347346); also: nearly all actives have a fitted effect of over 55% in size; also: potency is read from the fitted curve at half-maximal effect
How it was run: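 Cytotoxicity read-out was CellTiter-Glo luminescence after 72 h at 37 degrees C exposure of HPAF-II cells (1000/well) to compounds in an 11-point titration.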

[3] = UWB1.289 Cancer Cell Toxicity qHTS against the NCATS CANVASS Library (AID 1347347); also: nearly all actives have a fitted effect of over 60% in size; also: potency is read from the fitted curve at half-maximal effect
How it was run: as §1

[4] = Panc-1005 Cancer Cell Toxicity qHTS against the NCATS CANVASS Library (AID 1347349); also: nearly all actives have a fitted effect of over 60% in size; also: potency is read from the fitted curve at half-maximal effect
How it was run: as §1

[5] = SW1088 Cancer Cell Toxicity qHTS against the NCATS CANVASS Library (AID 1347350); also: nearly all actives have a fitted effect of over 75% in size; also: potency is read from the fitted curve at half-maximal effect
How it was run: as §1

[6] = U-118MG Cancer Cell Toxicity qHTS against the NCATS CANVASS Library (AID 1347351); also: series mostly up to about 38 µM
How it was run: as §1

[7] = COV-362 Cancer Cell Toxicity qHTS against the NCATS CANVASS Library (AID 1347352); also: potency is read from the fitted curve at half-maximal effect
How it was run: (§2)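 Toxicity was measured as CellTiter-Glo luminescence after 72 h exposure to an 11-point compound series. Compound was added to 1000 cells/well 4 h after seeding.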

[8] = UWB1.289-WTBRCA1 Cancer Cell Toxicity qHTS against the NCATS CANVASS Library (AID 1347354); also: potency is read from the fitted curve at half-maximal effect
How it was run: as §2

[9] = HEK-293 Cancer Cell Toxicity qHTS against the NCATS CANVASS Library (AID 1347355); also: nearly all actives have a fitted effect of over 65% in size; also: potency is read from the fitted curve at half-maximal effect; as to outcome: series mostly up to about 46 µM
How it was run: as §2

[10] = KB-8-5-11 Cancer Cell Toxicity qHTS against the NCATS CANVASS Library (AID 1347364); also: nearly all actives have a fitted effect of over 75% in size
How it was run: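 Viability read as CellTiter-Glo luminescence after 72 h at 37 °C, 5% CO2. 11-point compound series on 500 KB-8-5-11 cells/well in DMEM/10% FBS. Follow-up plating included 1 uM tariquidar in the medium.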

[11] = SDT Cancer Cell Toxicity qHTS against the NCATS CANVASS Library (AID 1347365); also: nearly all actives have a fitted effect of over 60% in size; also: potency is read from the fitted curve at half-maximal effect
How it was run: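 Cytotoxicity taken from CellTiterGlo ATP luminescence after 72 hr at 37C, 5% CO2. Canine glioma line SDT, 500 cells/well, treated at 11 concentrations; bortezomib dose series as control.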

[12] = qHTS for ATAD5 Agonist screened against the NCATS CANVASS Library (AID 1347367);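 also: luciferase reporter driven by ATAD5 which rises upon DNA damage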
How it was run: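 HEK293T-ATAD5 luc reporter; 2000 cells/well; 5hr settle; cpd 11-pt qHTS; 16hr 37C 5% CO2 dark; viability by CellTiter-Fluor (AFC fluorescence); then luciferase luminescence, 30min RT.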

[13] = molecular target: Nuclear receptor subfamily 1 group I member 3 (Homo sapiens) (UniProt Q14994); test: qHTS for Constitutive Androstane Receptor (CAR) Agonist screened against the NCATS CANVASS Library (AID 1347373);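 also: every well also contained 1.5 µM PK11195 alongside the test compound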
How it was run: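 Agonist mode with 1.5uM PK11195 present: compounds for 24hr on HepG2-hCAR-CYP2B6 cells. CellTiter-Fluor fluorescence (ex 405, em 540 nm) gives viability; ONE-Glo luminescence reports CAR activation.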

[14] = qHTS for Hypoxia signaling pathway (HIF-1) antagonists against the NCATS CANVASS Library (AID 1347374); also: nearly all actives have a fitted effect of over 60% in size; also: potency is read from the fitted curve at half-maximal effect
How it was run: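 Antagonism scored as loss of CoCl2-driven (60 uM stock added) HRE beta-lactamase signal, read by CCF4 FRET at 460/530 nm. Compounds were tested in an 11-point series on ME-180 reporter cells for 17 hrs at 37C, with parallel CellTiter-Glo cytotoxicity.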

[15] = qHTS for Hypoxia signaling pathway (HIF-1) agonists against the NCATS CANVASS Library (AID 1347375)
How it was run: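 Beta-lactamase reporter under HRE control in ME-180 cells; compounds (11-point qHTS series) added after 5 hrs plating, then 17 hrs at 37C. FRET substrate read after 2 hr; same-well CellTiter-Glo luminescence gave viability and normalization.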

[16] = DH5-alpha competent E. coli microbial cell viability qHTS against the NCATS CANVASS Library (AID 1347377); details: outcome: dose series up to 46.1 µM unless noted
How it was run: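 Bacterial viability as ATP-dependent luminescence (BacTiter-Glo), read after overnight 37 °C exposure of DH5-alpha competent E. coli to compounds in 11-point titration.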

[17] = Secretion counterscreen for inhibitors of the SERCaMP assay screened against the NCATS CANVASS Library (AID 1347390);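 also: light from luciferase secreted into medium read as a measure of general secretion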; also: potency is read from the fitted curve at half-maximal effect
How it was run: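 SH-SY5Y-GLuc STOP cells; 4 h attach; cpds 0.001 - 77 uM (qHTS, 11 pts), 20 h 37C/5% CO2; coelenterazine in glow buffer; luminescence, 5 s exposure.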

[18] = qHTS for inhibitors of ER calcium dysfunction: SERCaMP assay screened against the NCATS CANVASS Library (AID 1347393);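 also: series mostly up to about 77 µM; lower secreted reporter signal means inhibitor of ER calcium depletion; nearly all actives have a fitted effect of over 40% in size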
How it was run: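 Thapsigargin-induced ER calcium depletion drives GLuc-SERCaMP secretion from SH-SY5Y cells; compounds given 16 h beforehand were scored by lowered coelenterazine luminescence after 4 h challenge.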

[19] = qHTS for inhibitors of Wild type Zika virus screened against the NCATS CANVASS Library (AID 1347396);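 also: ATP luminescence of surviving cells so rescue from viral cell killing; series mostly up to about 46 µM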
How it was run: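 Using ATP-based luminescence (CellTiter Glo), this screen scores rescue of Vero 766 cells from wild-type Zika killing at 72 h post-infection. Compounds are tested in a concentration series.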

[20] = molecular target: Nuclear receptor subfamily 1 group I member 3 (Homo sapiens) (UniProt Q14994); test: qHTS for Constitutive Androstane Receptor (CAR) Antagonist screened against the NCATS CANVASS Library (AID 1347372);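 also: cells stimulated with 50 nM CITCO agonist so inhibition reflects antagonism; series mostly up to about 46 µM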
How it was run: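 Antagonist mode: compound added alongside 50 nM CITCO to HepG2-hCAR-CYP2B6 reporter cells, 24hr at 37C. Viability by CellTiter-Fluor fluorescence, then CAR-driven luciferase by ONE-Glo luminescence.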

Nuclear receptor subfamily 1 group I member 3 (Homo sapiens), sequence (Q14994 whole entry, looked up): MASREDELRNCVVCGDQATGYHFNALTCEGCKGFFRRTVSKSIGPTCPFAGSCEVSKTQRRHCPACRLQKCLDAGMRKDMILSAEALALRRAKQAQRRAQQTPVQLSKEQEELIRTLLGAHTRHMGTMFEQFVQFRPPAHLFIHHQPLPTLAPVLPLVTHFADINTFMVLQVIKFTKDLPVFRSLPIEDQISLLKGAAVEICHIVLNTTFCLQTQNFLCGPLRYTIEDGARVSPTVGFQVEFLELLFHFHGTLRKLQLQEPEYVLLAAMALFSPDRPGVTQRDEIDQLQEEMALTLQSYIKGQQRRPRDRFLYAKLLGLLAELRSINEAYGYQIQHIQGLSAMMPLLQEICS

| SMILES | Potency [1] | Potency [2] | Potency [3] | Potency [4] | Potency [5] | Potency [6] | Potency [7] | Potency [8] | Potency [9] | Potency [10] | Potency [11] | Potency [12] | Potency [13] | Potency [14] | outcome [15] | outcome [16] | Potency [17] | Potency [18] | outcome [19] | Potency [20] |
| --- | --- | --- | --- | --- | --- | --- | --- | --- | --- | --- | --- | --- | --- | --- | --- | --- | --- | --- | --- | --- |
| C/C=C/[C@H]1[C@H]2C(=O)c3c(O)c(C)c(O)c(C)c3[C@]1(C(=O)O)C(=O)C=C2C | inactive | inactive | inactive | inactive | inactive | inactive | inactive | inactive | inactive | inactive | inactive | inactive | inactive | inactive | inactive | inactive | inactive | inactive | inactive |  |
| O=Cc1ccc2n1C[C@]1(OC2)O[C@H](CO)[C@@H](O)[C@@H]1O | inactive | inactive | inactive | inactive | inactive | inactive | inactive | inactive | inactive | inactive | inactive |  | inactive | inactive | inactive |  | inactive | inactive | inactive |  |
| C/C(=C\[C@H](C)C(=O)/C=C/CC1CC(=O)NC(=O)C1)[C@@H]1OC(=O)/C=C/CC/C=C/C[C@@H](O)[C@@H]1C |  | 2.98 µM (active) | 2.98 µM (active) |  | 16.8 µM (active) |  | 2.36 µM (active) |  | 3.72 µM (active) |  | 0.662 µM (active) |  | inactive | 1.33 µM (active) | inactive | inactive | 10.8 µM (active) | inactive | inactive |  |
| CO[C@H]1/C=C/CCCCC(=O)O[C@@H](/C(C)=C/[C@H](C)C(=O)C[C@H](O)CC2CC(=O)NC(=O)C2)[C@@H](C)C1 |  |  |  |  | inactive |  |  |  | 14.8 µM (active) | inactive | 4.69 µM (active) | inactive | inactive | 7.47 µM (active) | inactive | inactive | 17.2 µM (active) | inactive | inactive |  |
| COC(=O)c1cc2cc3c(c(O)c2c(=O)o1)OC1(CC3)CC2=C(O1)C(=O)c1c(O)c(OC)cc(OC)c1C2=O (centres undefined) |  | 18.8 µM (active) |  | 21.1 µM (active) | 13.3 µM (active) | inactive |  |  |  |  |  |  | inactive | 14.9 µM (active) | inactive | inactive |  | inactive |  | inactive |
| CCCc1c2c([nH]c(=O)c1C)C(=O)c1[nH]c(=O)c(C)c(CCC)c1C2=O |  |  | 7.47 µM (active) | 10.6 µM (active) | 8.41 µM (active) | inactive | 7.47 µM (active) | 7.47 µM (active) | inactive | inactive |  | inactive |  | 9.41 µM (active) |  | inactive | inactive |  | inactive |  |
| O=Cc1ccc2n1C[C@]1(C[C@H](O)[C@@H](CO)O1)OC2 | inactive | inactive | inactive | inactive | inactive | inactive | inactive | inactive | inactive | inactive | inactive | inactive | inactive | inactive | inactive | inactive | inactive | inactive | inactive | inactive |
